From PubChem BioAssay
Hits are enriched below; roughly 21% of the tested compounds scored in any of these assays.
Shiga toxin inh = blocks Shiga toxin action in Vero cells. inhibition, % at 38.7 µM. hit rate 9.2% among 290,000. AID 2315. Vero cells, Shiga toxin protein synthesis inhibition reporter; in the data active = inhibition mostly above about 28%, no sharp cut-off; inactive = mostly below about 43%; note: 0% is about no effect
Pf growth 96h = P. falciparum growth inhibition at 96 hour, primary screen for plastid delayed-death inhibitors; P. falciparum luciferase reporter growth, 96 h; Potency, µM (highest dose often 28.7 µM), inactives show top-dose activity change, negative = inhibition, hits mostly inhibitors; hit rate 6.9% among 320,000; AID 504834; note: potency is the fitted concentration of half-maximal effect; % is set by controls: 0 for no effect and ±100 for the full control effect
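Compounds incubated with erythrocytes infected by luciferase-expressing P. falciparum (2% hematocrit, 0.05% parasitemia final) for 96 hours, 37 C in 5% CO2. Growth inhibition scored as decreased luciferase luminescence.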
Pf growth 48h = P. falciparum growth inhibition at 48 hours (one generation). Potency, µM (titrated, usually from 28.7 µM), without a hit: at the top dose activity change, negative = inhibition, actives largely listed as inhibitors. P. falciparum luciferase growth in erythrocytes, 48 h. hit rate 5.9% among 310,000; note: potency is the fitted concentration of half-maximal effect; % is set by controls: 0 for no effect and ±100 for the full control effect
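Luminescence readout; reporter = integrated firefly luciferase in P. falciparum. RBC culture at 2% hematocrit, 0.1% parasitemia final, 37 C/5% CO2; decreased signal taken as growth inhibition.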
Cycloheximide cs = counter-screen hit for Shiga toxin inhibitors, cycloheximide. cell reporter, cycloheximide protein synthesis inhibition counterscreen. max response, %. hit rate 12% among 300,000. AID 2314; in the data active = max response mostly above about 13%, no sharp cut-off; inactive = mostly below about 14%; note: read at 38.3 µM for the half of the compounds with a filed dose; 0% is about no effect
* marks the source's active call; other numbers are inactive results; i = inactive; ? = inconclusive; / = no result given; [ ] = another dose, or the depositor's remark. Unless noted, calls come from the whole dose curve; as a rule, active = well fitted inhibition curve with a large enough effect; inconclusive = small, poorly fitted or top-dose-only effect, or another doubt; inactive = no such curve, though single readings can be large or run the other way.

SMILES | Shiga toxin inh | Pf growth 96h | Pf growth 48h | Cycloheximide cs
CCOC(CNC(=O)c1ccc2nc(N3CCC(C)CC3)sc2c1)OCC | 57 | 9.3µM* | ? | 25*
CCOc1ccc(S(=O)(=O)NC(Cc2c[nH]c3ccccc23)C(=O)O)cc1 (configuration not stated) | -4 | 31% | / | -4
O=C1CCC([N+](=O)[O-])C(c2ccc3c(c2)OCO3)N1 (configuration not stated) | -14 | 10µM* | 19% | 0
CC(=O)N1CCCc2cc(S(=O)(=O)N3CCCC(C(=O)Nc4ccccc4C)C3)ccc21 (configuration not stated) | -4 | 8% | ? | -3
O=C(O)c1ccc(N=Nc2c(O)[nH]c3ccc(Br)cc23)cc1 | 111* | 5.2µM* | ? | 56*
CN(C)C1=NC[C@H](Cc2ccccc2)N1CCCC1CCCC1 | / | ? | 9.3µM* | /
O=C(NN=C1CCCC1)c1ccc(Cl)cc1 | 72* | 15% | -1% | 41*
Cc1ccc(Oc2ccc(Cl)cc2NC(=O)c2ccc(F)cc2F)cc1 | -2 | 10µM* | 5.2µM* | -3
COc1ccc(CNc2nc3ccccc3s2)cc1OC | 66* | ? | 106% | 45*
CCCOc1ccc(-c2c(C(=O)N/N=C(\C)c3ccncc3)nnn2-c2nonc2N)cc1 | -9 | 9.3µM* | ? | -11
COCCn1c(=S)[nH]c2cc(C(=O)N3CCCC(C)C3)ccc2c1=O (configuration not stated) | -4 | ? | 18% | -3
CNC(=O)c1c(NC(=O)c2ccco2)sc2c1CCC2 | 49 | -66% | -6% | 31*
Nc1nc2ccc(C(=O)Nc3ccccc3)cc2s1 | 168* | / | 64% | 93*
Cc1ccc(OCC(=O)NC2CCCC2)c(C)c1 | 42 | 0.93µM* | 36% | 36*
CCOC(=O)C1CCCN(Cc2cc(=O)oc3cc(C)c(C)cc23)C1 (configuration not stated) | 28 | 23% | -26% | 37*
Cc1ccc(NC(=O)CCC(=O)OCC(=O)c2ccc(Oc3ccc([N+](=O)[O-])cc3)cc2)cc1 | -5 | -23% | -5% | -3
Cc1cc2c(s1)c1cnn(Cc3ccc(-c4ccccc4)cc3)c(=O)c1n2C | -7 | / | / | -3
COc1ccc(N2C(=NC(=O)C3CCCO3)SC3CS(=O)(=O)CC32)cc1 (configuration not stated) | -5 | 42% | 13% | -2
CC(O)CNCCCCOc1ccc(OCc2ccccc2)cc1 (configuration not stated) | 75* | ? | ? | 24*
Cc1cc(/C=C2\SC(=S)N(Cc3ccco3)C2=O)c(C)n1-c1ccccc1 | 80* | ? | ? | 73*
C/C(=N/NC(=O)CN1CCN(Cc2ccccc2Cl)CC1)c1ccco1 | 23 | ? | ? | 7
CC(=O)O[C@@]12CO[C@@H]1C[C@H](OC1OCC(O)C(O)C1O)[C@@]1(C)C(=O)[C@H](O)C3=C(C)[C@@H](OC(=O)[C@H](O)[C@@H](NC(=O)c4ccccc4)c4ccccc4)C[C@@](O)([C@@H](OC(=O)c4ccccc4)C12)C3(C)C (some centres not stated) | 1 | 0.037µM* | ? | -2
Cc1ccc(NC(=O)c2cnc3ccccc3n2)cc1C | 67* | i | 290% | 51*
CN(C)C(=O)Oc1ccc(OCc2nc3ccccc3[nH]2)cc1 | 35* | 120% | 104% | 24*
Cc1nc2ncnn2c(C)c1CCC(=O)NC(C)CCc1ccco1 (configuration not stated) | -24 | 12µM* | 10% | -3
SMILES | Shiga toxin inh | Pf growth 96h | Pf growth 48h | Cycloheximide cs
CC(C)C(=O)Nc1nc(-c2ccc([N+](=O)[O-])cc2)cs1 | 40 | 91% | 35% | 19
Cc1cc(C(=O)COC(=O)c2ccccc2O)c(C)n1Cc1cccs1 | -8 | / | -51% | 3
CC[C@@]12C(=O)N(c3cccc(C)c3)C(=O)N1[C@H](c1ccc(Br)cc1)[C@@H]1C(=O)N(C(C)(C)C)C(=O)[C@@H]12 | -4 | 2.3µM* | 3.3µM* | -4
CN(C)S(=O)(=O)c1cccc(NC(=O)COC(=O)c2cc(=O)c3ccccc3o2)c1 | 22 | 43% | 38% | 5
O=C(c1cc2ccccc2oc1=O)N1CCOCC1 | 73* | 25% | 5% | 39*
CC(=O)Nc1ccc(NC(=S)NC(=O)c2ccc([N+](=O)[O-])cc2)cc1 | 20 | 27% | 19% | -5
N/C(=N\OC(=O)c1ccccc1)c1cccnc1 | 66* | 0% | 0% | 47*
Cc1onc(-c2ccccc2Cl)c1C(N)=O | -4 | -3% | 9% | 3
COc1ccc(OCCCC(=O)Nc2ncn[nH]2)cc1 | -11 | 36% | 13% | 4
CN(C(=O)c1ccccc1[N+](=O)[O-])c1ccccc1C(=O)NCc1ccccc1 | -3 | -22% | ? | -3
O=C1CCCCCN1CSc1nc2ccccc2s1 | -4 | 1% | -8% | -3
Cc1cc(NC(=O)CSc2nnc(CNC(=O)c3c(F)cccc3F)o2)no1 | -20 | -19% | 14% | 1
O=C(CCCO)NNc1c2ccccc2nc2ccccc12 | -2 | 1.3µM* | 1.5µM* | -3
O=C1/C(=C/N(C(=O)c2ccco2)c2ccc(Cl)cc2)Sc2ccccc21 | 91* | 0% | 92% | 39*
COc1ccccc1OCCNC(=O)CN1C(=O)NC2(CCCC2)C1=O | / | 4% | ? | /
Cc1cc2cc(C(c3nnnn3CC3CCCO3)N3CCCc4ccccc43)c(=O)[nH]c2cc1C (configuration not stated) | 13 | -21% | ? | 12*
C/C(=N\Nc1nc(N)cc(Cl)n1)c1ccc(F)cc1 | 70* | -1% | -12% | 41*
CC[C@@H](C)[C@H](CNC)NC[C@@H](Cc1cccc2ccccc12)NCCc1cccc(C(F)(F)F)c1 | -11 | 7.4µM* | ? | -8
CN(C)c1ccc(C=NCC2COc3ccccc3O2)cc1 (configuration not stated) | 12 | 30% | 9% | 2
CN(Cc1ccccc1)C(=O)[C@H](Cc1ccc2ccccc2c1)NC(=O)[C@@H]1CCCN1C(=O)Nc1ccccc1[N+](=O)[O-] | 7 | / | / | 13
CC(C)(C)c1ccc(C(=O)NCCC(=O)NC2=NCCS2)cc1 | / | -26% | 18% | /
OCCN1CCN(CC(O)COc2ccc(Cl)cc2)CC1 (configuration not stated) | -29 | 9% | 5% | -1
O=C(CN1CCN(S(=O)(=O)c2ccc3ccccc3c2)CC1)N1CCc2ccccc2C1 | -6 | ? | -1% | -5
O=c1c2cnn(-c3ccccc3Cl)c2ncn1Cc1cccnc1 | -17 | 13µM* | ? | -3
Fc1cc(F)c2nc(N3CCCCC3)sc2c1 | 115* | 8.3µM* | 45% | 78*
SMILES | Shiga toxin inh | Pf growth 96h | Pf growth 48h | Cycloheximide cs
O=C(c1ccc2c(c1)OCO2)N1CCN(c2cccc(C(F)(F)F)c2)CC1 | -4 | ? | 23% | -3
CN(C)C1=NC[C@H](Cc2ccccc2)N1CC1CCCCCC1 | / | ? | 12µM* | /
O=C(/C=C/Nc1ccc(F)c(F)c1)c1ccc(Br)cc1 | 93* | 43% | 289% | 57*
CSCC[C@H](NC(=O)[C@H](CC(C)C)NC(=O)CNC(=O)[C@H](Cc1ccc(O)cc1)NC(=O)[C@H](Cc1ccccc1)NC(=O)[C@H](CCC(N)=O)NC(=O)[C@H](CCC(N)=O)NC(=O)[C@@H]1CCCN1C(=O)[C@H](CCCCN)NC(=O)[C@@H]1CCCN1C(=O)[C@@H](N)CCCN=C(N)N)C(N)=O | -6 | / | / | -2
CCc1ccc(C(=O)CCC(=O)Nc2ccc(OC)c(S(=O)(=O)N3CCCCC3)c2)cc1 | / | ? | -25% | /
O=c1[nH]c(-c2ccccc2)c(-c2ccccc2)o1 | 18 | 1% | / | -3
